Screening data from PubChem.
The list is not random: actives were taken first. Their share in the collection is about 7.4%.
FLuc counter: firefly luciferase modulation, counter-screen for miR-21 project | P08659 | 6.9% of 360,000 active | Potency, µM (highest dose often 57.5 µM), actives largely listed as inhibitors | purified FLuc, Km substrates, luminescence inhibition | AID 588342; further: nearly all actives have a fitted effect of over 55% in size
Target sequence (P08659 whole entry, looked up): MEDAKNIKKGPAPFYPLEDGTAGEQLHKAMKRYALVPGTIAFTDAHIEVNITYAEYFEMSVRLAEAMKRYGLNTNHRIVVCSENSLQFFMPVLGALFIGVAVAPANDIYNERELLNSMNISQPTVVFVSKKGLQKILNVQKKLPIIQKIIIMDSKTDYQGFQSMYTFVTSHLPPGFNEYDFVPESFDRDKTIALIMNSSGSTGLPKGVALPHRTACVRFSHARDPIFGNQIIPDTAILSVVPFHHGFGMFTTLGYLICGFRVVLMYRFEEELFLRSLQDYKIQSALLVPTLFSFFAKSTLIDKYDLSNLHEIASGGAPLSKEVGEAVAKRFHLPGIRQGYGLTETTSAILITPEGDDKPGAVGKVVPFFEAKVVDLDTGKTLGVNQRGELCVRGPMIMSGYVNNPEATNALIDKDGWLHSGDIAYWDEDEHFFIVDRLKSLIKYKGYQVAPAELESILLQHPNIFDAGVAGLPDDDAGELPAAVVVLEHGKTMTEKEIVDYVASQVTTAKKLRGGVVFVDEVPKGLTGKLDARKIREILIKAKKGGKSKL
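Biochemical qHTS of compounds, final roughly 60 µM downward over six points, against 10 nM purified firefly luciferase using Km concentrations of substrates (10 uM D-luciferin, 10 uM ATP) in Tris acetate pH 7.5 buffer; luminescence output.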
Rab9 promoter act: Rab9 promoter activation. Huh7 Rab9 promoter-luciferase reporter, luminescence, 24 h. Potency, µM (series often up to 9.22 µM), usual class: activators. 2.8% of 320,000 active. AID 485297; further: nearly all actives have a fitted effect of over 60% in size
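Luminescence read-out: Huh7 cells stably expressing Rab9-luciferase, treated 24 h with compound at 37 °C, then lysed with luciferase reagent for 10 min at ambient before reading.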
ELG1 genotoxic: induces genotoxicity in HEK293T cells with luciferase-tagged ELG1; AID 504466; Potency, µM (titrated, usually from 46 µM), hits mostly activators; HEK293T ELG1-luciferase reporter, luminescence, 16 h; 1.3% of 330,000 active; further: nearly all actives have a fitted effect of over 60% in size
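HEK293T cells expressing luciferase-tagged ELG1 were exposed to compound or DMSO vehicle for 16 hr at 37 °C and 5% CO2. Luciferase activity was then measured with ONE-Glo after 30 min at room temperature.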
SMN2 splice up: increases expression of the SMN2 splice variant | 2.8% of 210,000 active | Potency, µM (series often up to 46.1 µM), most hits filed as activators | HEK293 SMN2-luciferase splicing reporter, luminescence, 30-36 h; further: nearly all actives have a fitted effect of over 55% in size
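HEK293 cells carry an SMN2 […]–luciferase reporter in which exon 7 inclusion puts luciferase in frame. Cells were plated 10-12 h before compound addition, then incubated 30-36 h at 37C. ONE-Glo luminescence was read; sodium butyrate at 4.5 mM final served as control.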
NPC1 prom act: activates the NPC1 promoter | Potency, µM (highest dose often 9.22 µM), actives largely listed as activators | Huh7 NPC1 promoter luciferase reporter, 24 h | 2.4% of 320,000 active | AID 485313; further: nearly all actives have a fitted effect of over 60% in size
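In 1536-well qHTS, Huh7 cells harboring an NPC1 promoter–luciferase construct received compound for 24 h; activation was quantified by luminescence following luciferase reagent addition.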
Each line names hits and unclear results; the compound was inactive in the other large screens. The call rests on the fitted dose curve; in most records, active means well fitted curve in the direction sought with a large enough effect; inconclusive means small, poorly fitted or top-dose-only effect, or another doubt; inactive means no such curve, though single readings can be large; an effect the other way counts as inactive or inconclusive.

O=C(CN1C(=O)c2ccccc2S1(=O)=O)N1CCOCC1	SMN2 splice up inconclusive
O=C(CCCCCN1C(=O)c2cccc3cccc(c23)C1=O)NC1CCS(=O)(=O)C1 (stereo not drawn)	FLuc counter 15µM (no result: SMN2 splice up)
Cn1cc(-c2cc3n(n2)CCC(=O)N3CCCC(=O)NCc2ccccc2Cl)c2ccccc21	none (no result: Rab9 promoter act, ELG1 genotoxic, SMN2 splice up, NPC1 prom act)
CCc1ccc(-c2nn[nH]n2)cc1	FLuc counter 13µM
Cc1ccc(C)c(NC(=O)CSc2nnc(-c3cc4occc4n3C)n2-c2ccccc2C)c1	none (no result: Rab9 promoter act, ELG1 genotoxic, SMN2 splice up, NPC1 prom act)
COc1cc(-c2nc3ccccn3c2/N=C/c2ccccc2)ccc1O	FLuc counter inconclusive
CN(C)c1ccc(NC(=O)Nc2cccc(Cl)c2)cc1	FLuc counter 1.3µM, Rab9 promoter act 1.8µM, ELG1 genotoxic inconclusive, SMN2 splice up 13µM, NPC1 prom act 2.2µM
Cn1ccc(C(=O)Nc2ccc3c(c2)OCCO3)n1	FLuc counter inconclusive, Rab9 promoter act 0.708µM, ELG1 genotoxic 5.8µM, NPC1 prom act 0.891µM (no result: SMN2 splice up)
COc1cc(C(CC(=O)Nc2cccc(C(C)=O)c2)N2Cc3ccccc3C2=O)cc(OC)c1OC (stereo not drawn)	none (no result: Rab9 promoter act, ELG1 genotoxic, SMN2 splice up, NPC1 prom act)
CCCc1nn(C)c(C(=O)Nc2ccc3ccccc3c2)c1Cl	FLuc counter 11µM, Rab9 promoter act inconclusive, ELG1 genotoxic inconclusive, SMN2 splice up 14µM, NPC1 prom act inconclusive
COc1ccc(OCC(=O)Nc2nccs2)cc1	FLuc counter 3µM, Rab9 promoter act 0.45µM, ELG1 genotoxic inconclusive, NPC1 prom act 0.56µM (no result: SMN2 splice up)
Cc1cccc(NC(=O)N2CCN(C(=O)c3nsc4ccccc34)CC2)c1C	none (no result: Rab9 promoter act, ELG1 genotoxic, SMN2 splice up, NPC1 prom act)
O=C(CN1C(=O)COc2ccc(S(=O)(=O)N3CCOCC3)cc21)N1CCN(c2cccc(C(F)(F)F)c2)CC1	none (no result: Rab9 promoter act, ELG1 genotoxic, NPC1 prom act)
COc1cc(-c2cc(C(=O)Nc3nc4ccccc4s3)c3ccccc3n2)cc(OC)c1OC	FLuc counter 15.1µM
O=c1oc(CCCO)cc2ccc(C#Cc3ccsc3)cc12	FLuc counter inconclusive, NPC1 prom act inconclusive (no result: SMN2 splice up)
CSc1ccc(CN(C)C(=O)c2cc3ccccc3o2)cc1	FLuc counter 16.9µM (no result: SMN2 splice up)
COc1ccc(-c2nc3ccccn3c2/N=C/c2ccc(OC)c(OC)c2)cc1O	FLuc counter 13.5µM
Cc1nn2cc(-c3ccccc3)nc2s1	FLuc counter 4.3µM, Rab9 promoter act 1µM, ELG1 genotoxic inconclusive, SMN2 splice up 10µM, NPC1 prom act 0.35µM
COc1cccc(Nc2nc3cc(Cl)c(Cl)cc3nc2-n2nc(C)cc2C)c1	none (no result: Rab9 promoter act, ELG1 genotoxic, NPC1 prom act)
Cc1nc(C)c(-c2csc(Nc3ccc(C(=O)O)c(O)c3)n2)s1	FLuc counter 12µM (no result: SMN2 splice up)
O=C(CN1C(=O)c2ccccc2C1=O)Nc1ccc(-c2nc3ccccc3o2)cc1	none
O=C(Nc1nc2ccccc2s1)c1ccccc1	FLuc counter 1.69µM, Rab9 promoter act 0.447µM, ELG1 genotoxic 1.03µM, SMN2 splice up 3.55µM, NPC1 prom act 1µM
CCOc1ccc2nc(NC(=O)c3cc(=O)c4cc(C)cc(C)c4o3)sc2c1	none (no result: Rab9 promoter act, ELG1 genotoxic, NPC1 prom act)
Cc1ccc(C(=O)COC(=O)c2cccc(O)c2)s1	FLuc counter 0.43µM (no result: SMN2 splice up)
O=C(c1nc2ccccc2s1)N1CCSCC1	FLuc counter inconclusive, Rab9 promoter act inconclusive, ELG1 genotoxic 18.4µM
CCCc1ccc(OC(=O)c2sc3ncn(Cc4cccc(F)c4)c(=O)c3c2C)cc1	none (no result: Rab9 promoter act, ELG1 genotoxic, SMN2 splice up, NPC1 prom act)
Cc1ccc(CNC(=O)C(C)n2c(=O)cc(-c3ccccc3)c3c(C)nn(C)c32)cc1 (stereo not drawn)	none (no result: Rab9 promoter act, ELG1 genotoxic, SMN2 splice up, NPC1 prom act)
S=C(N/N=C/c1ccc(Br)cc1)N1CCCCC1	FLuc counter 27µM, Rab9 promoter act 0.89µM, ELG1 genotoxic inconclusive, NPC1 prom act 4µM (no result: SMN2 splice up)
COc1ccccc1Nc1nc(-c2sc(N)nc2C)cs1	FLuc counter inconclusive (no result: SMN2 splice up)
Cc1nn(C(C)(C)C)c(N)c1-c1ccccc1	none
O=C(NCCO)c1ccc2c3n(nc2c1)-c1ccccc1CO3	FLuc counter 2.1µM, Rab9 promoter act 2.8µM, ELG1 genotoxic inconclusive, NPC1 prom act 0.5µM (no result: SMN2 splice up)
CC1=C/C(=C\c2ccc3c(c2)OCO3)C(=O)S1	FLuc counter 19µM
Cc1nn(-c2ccc(C(=O)O)cc2)c(N)c1-c1ccccc1	FLuc counter 3.01µM, Rab9 promoter act inconclusive, ELG1 genotoxic inconclusive, SMN2 splice up 11.2µM, NPC1 prom act inconclusive
